Screening results: PubChem BioAssay, National Center for Advancing Translational Sciences (NCATS)
S-ASM inh: Inhibitors of Secretory Acid Sphingomyelinase (S-ASM): qHTS | Potency, µM (titrated, usually from 57.5 µM), without a hit: at the top dose activity change, negative = inhibition, usual class: inhibitors | 0.006% of 340,000 active | Sphingomyelin phosphodiesterase (Homo sapiens), P17405 | AID 504937, 2011 | placental ASM, HMU-PC fluorogenic substrate, 60 min; further: potency means the concentration at half of the fitted maximal effect
Target sequence (P17405 47-631 limits assumed): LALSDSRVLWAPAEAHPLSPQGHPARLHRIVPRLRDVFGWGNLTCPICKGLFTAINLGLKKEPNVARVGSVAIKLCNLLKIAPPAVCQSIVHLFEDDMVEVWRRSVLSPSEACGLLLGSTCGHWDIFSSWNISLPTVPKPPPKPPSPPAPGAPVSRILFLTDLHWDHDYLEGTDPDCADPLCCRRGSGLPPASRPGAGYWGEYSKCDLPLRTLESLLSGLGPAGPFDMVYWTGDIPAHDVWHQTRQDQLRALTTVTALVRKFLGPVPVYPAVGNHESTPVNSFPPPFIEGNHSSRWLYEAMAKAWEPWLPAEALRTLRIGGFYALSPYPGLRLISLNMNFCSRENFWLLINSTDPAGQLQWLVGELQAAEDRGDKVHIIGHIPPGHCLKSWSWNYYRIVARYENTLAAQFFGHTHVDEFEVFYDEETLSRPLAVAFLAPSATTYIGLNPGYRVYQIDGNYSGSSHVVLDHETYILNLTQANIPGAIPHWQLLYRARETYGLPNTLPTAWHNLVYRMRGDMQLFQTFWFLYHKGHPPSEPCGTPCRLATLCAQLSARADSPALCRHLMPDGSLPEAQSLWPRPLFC
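Steps: dispense placental human ASM, pin compound, wait 10 min at room temperature, add HMU-PC0 substrate at 9 uM final, incubate 60 min at 37 °C, add stop solution raising pH to 10, read fluorescence.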
IL1B secr inh: qHTS for Inhibitors of Inflammasome Signaling: IL-1-beta AlphaLISA Primary Screen. THP-1 LPS/ATP IL-1B secretion, AlphaLISA, 16 h; hits give low values. activity change, % at 57.5 µM. 4.7% of 360,000 active; in the data active means activity change below about -50%; inconclusive means mostly about -30% to -49%; further: on the % scale 0 is the no-effect control and ±100 the full control effect
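THP-1 cells pretreated 1 hr with compounds (up to 57.5 uM final), then stimulated with LPS (250 ng/mL final) plus ATP (1.25 mM final); secreted IL-1B measured by AlphaLISA after 16 hr, decreased signal indicating inhibition.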
TGFb inhibitor: qHTS for Inhibitors of TGF-b; HepG2 CAGA-GFP TGF-b/SMAD3 reporter, GFP fluorescence, 18 h; TGF-beta stimulated, 500 pg/mL final; Potency, µM (titrated, usually from 46.1 µM), inactives show at the top dose activity, negative = inhibition, most hits filed as inhibitors; 1.2% of 410,000 active; AID 588855, 2011; further: potency means the concentration at half of the fitted maximal effect; on the % scale 0 is the no-effect control and ±100 the full control effect; nearly all actives have a fitted effect of over 65% in size
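TGF-beta reporter screen: HEPG2 CAGA-GFP, 1% FBS, 500 pg/mL TGF-beta final, 18 h; per-cell GFP summed per well; curves fitted and categorized by class.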
HepG2 tox: qHTS for Inhibitors of TGF-b: Cytotox Counterscreen | HepG2 CAGA-GFP viability, ATP luminescence, 18 h | Potency, µM (series often up to 46.1 µM), without a hit: at the highest dose activity change, negative = cytotoxicity, hits mostly cytotoxic | 0.76% of 410,000 active | AID 588856, 2011; further: potency means the concentration at half of the fitted maximal effect
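CellTiter-Glo luminescence gave cytotoxicity after 18 hours at 37 degrees C. The cells were HepG2 CAGA-GFP in 1% FBS DMEM, stimulated with 500 pg/mL TGF-beta after compound addition. %Activity was normalised to no-cell wells (complete cell-killing) and DMSO (no toxicity), and curves were fitted and classified.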
TDP1 cell noCPT: qHTS for Inhibitors of human tyrosyl-DNA phosphodiesterase 1 (TDP1): qHTS in cells in absence of CPT; DT40 Tdp1-/- hTDP1 cells, no CPT, ATP luminescence, 48 h; Potency, µM (doses to about 46.2 µM), without a hit: at the top dose activity change, negative = growth inhibition, usual class: inhibitors; 15% of 420,000 active; AID 686978, 2013; further: potency means the concentration at half of the fitted maximal effect; on the % scale 0 is the no-effect control and ±100 the full control effect; nearly all actives have a fitted effect of over 55% in size
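A cellular qHTS used chicken DT40 cells lacking endogenous Tdp1 but carrying stably transfected human TDP1. Compounds were applied without camptothecin, and cell growth kinetics were judged by ATP-dependent luminescence after ≥48 hr.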
DT40 TDP1 CPT: qHTS for Inhibitors of human tyrosyl-DNA phosphodiesterase 1 (TDP1): qHTS in cells in presence of CPT. chicken DT40 Tdp1-/-;hTDP1 cells + 20 nM CPT, ATP luminescence, 48 h. Potency, µM (doses to about 46.2 µM), without a hit: at the top dose activity change, negative = growth inhibition, most hits filed as inhibitors. 12% of 420,000 active. AID 686979, 2013; further: potency means the concentration at half of the fitted maximal effect; on the % scale 0 is the no-effect control and ±100 the full control effect; nearly all actives have a fitted effect of over 55% in size
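Cell growth measured by CellTiter-Glo luminescence after a minimum 48 h, 37 C compound exposure with 20 nM CPT in Tdp1-knockout DT40 cells stably expressing hTDP1, seeded 400/well; qHTS titration format.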
The depositor's hits bear a star; i = inactive; ? = inconclusive; nt = no result given; [ ] = another dose, or the depositor's remark. Sampled rows, rich in hits. Any-hit rate of the full collection: about 19%. Unless noted, the call rests on the fitted dose curve; in most records, active means well fitted curve in the direction sought with a large enough effect; inconclusive means small, poorly fitted or top-dose-only effect, or another doubt; inactive means no such curve, though single readings can be large; an effect the other way counts as inactive or inconclusive.

SMILES	S-ASM inh	IL1B secr inh	TGFb inhibitor	HepG2 tox	TDP1 cell noCPT	DT40 TDP1 CPT
CCOC(=O)c1c(NC(C)=O)sc2c1CCC(C=NCCCN(CC)CC)=C2Sc1ccccc1	2.9%	-96.6*	1.3%	-13.5%	13µM*	14.6µM*
COC(=O)C(Cc1ccccc1)NC(=O)CCNC(=O)c1ccco1 (stereo not drawn)	-0.1%	-3.9	-5.6%	0.2%	-5.4%	3.7%
COc1ccccc1C1CN(Cc2c(C)nn(C)c2Cl)Cc2ccccc2O1 (stereo not drawn)	nt	nt	nt	nt	-0.5%	-5.6%[9.04 µM]
CC(=O)N1CCN(Cc2nc3cc([N+](=O)[O-])ccc3n2C)CC1	2.9%	7.1	-0.7%	0.1%	?	6.51µM*
CCCCCCCCCCCC[n+]1ccc2ccccc2c1	nt	nt	nt	nt	0.335µM*	0.531µM*
CCCCSc1nnc([C@@H]2CCCN2C(=O)OC(C)(C)C)o1	52.4%	0.0	?	-4.5%	?	-18.4%
N#C/C(=C\c1ccc(O)cc1)C(=O)NCc1ccccc1	6.4%	-63.2*	0.0%	-10.4%	-3.7%	?
Cc1cc(Nc2ccc(F)cc2F)nc(-n2nc(C)cc2C)n1	nt	nt	?	-40.0%	4.61µM*	2.91µM*
CC(C)[C@H](NS(=O)(=O)c1cccc(Cl)c1)C(=O)OCC(=O)N1CCN(c2ccccc2)CC1	1.8%	-11.0	-5.6%	4.0%	25.9µM*	23.1µM*
O=C1CCC[C@@H]2C[C@@]3(C[C@@H]4CCN1[C@H]24)Nc1cc(Cl)ccc1NC3=NCc1ccccc1	0.9%	23.9	?	1.3%	?	?
COc1ccc(-c2cc(CC3(C(=O)O)CCN(C(=O)OC(C)(C)C)CC3)on2)c(OC)c1	-10.8%	29.8	7.6%	21.6%	1.4%	7.7%
COc1ccc(N2C(=O)CC(N3CCC(O)(c4ccc(Br)cc4)CC3)C2=O)cc1 (stereo not drawn)	-1.5%	28.6	-9.1%	6.2%	?	18.4µM*
Cn1c(=O)c2c(nc(SCC(=O)Nc3ccccc3F)n2Cc2ccccc2F)n(C)c1=O	nt	nt	1.4%	0.6%	2.91µM*	-26.8%
O=C(CSc1ccccc1F)NCCN1C(=O)CSC1=O	5.1%	-2.1	4.0%	2.1%	-18.7%	-0.2%
O=C(/C=C/c1ccc([N+](=O)[O-])cc1)Nc1ncc([N+](=O)[O-])s1	-13.8%	-77.6*	12.6µM*	-26.5%	8.2µM*	5.8µM*
COc1ccc(C2CC(c3ccc(Cl)cc3)=NN2c2ccc(S(N)(=O)=O)cc2)cc1 (stereo not drawn)	i	-17.8	?	17.8µM*	?	?
COC(=O)c1cc(C(=O)NCCCN2CCOCC2)cc([N+](=O)[O-])c1	5.0%	-11.9	7.2%	-15.7%	-5.5%	16.7%
CCCCNC(=O)c1cnc2sc(N3CCCCCC3)nn2c1=O	nt	nt	?	-28.0%	?	?
